Tau filament bind – binders of human tau filaments; P10636; recombinant tau filaments, thioflavin S fluorescence, 15 h; filaments grown with octadecylsulfate alongside compound; Potency, µM (top dose mostly 57.1 µM), for the others: at the top dose activity change, negative = inhibition; 71,000 compounds, 2% hits; AID 596;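 also: potency is read from the fitted curve at half-maximal effect; % is scaled to controls: 0 for no effect and ±100 for the full control effect; actives lower thioflavin S fluorescence by blocking filaments or displacing dye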
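His-tagged recombinant human tau (exons 2, 3 and 10 included), 1 uM, was induced to fibrillize by 30 uM sodium octadecylsulfate with compound present. After 15 h at 37 C, thioflavine S fluorescence (ex 450, em 510 nm) was read.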
BRCT PPI red – inhibitors of human BRCA1 BRCT-phosphoprotein interaction (red fluorophore). 75,000 compounds, 0.03% hits. Potency, µM (series often up to 76.9 µM), for inactives: at the highest dose activity change, negative = inhibition, hits mostly inhibitors. BRCT-phosphopeptide binding, red fluorescence polarization. P38398; also: % is scaled to controls: 0 for no effect and ±100 for the full control effect
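Fluorescence polarization: 100 nM His-tagged BRCA1 BRCT with 100 nM TAMRA-labelled phospho-BACH1 decapeptide, phosphate buffer pH 7.3 with 150 mM NaCl, DTT, 0.01% Tween 20; 12 min RT. Binding inhibition seen as FP decrease.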
TsaE inh – displaces an ADP probe from E. coli YjeE (TsaE) | P0AF67 | purified YjeE enzyme, qHTS inhibition assay | Potency, µM | 71,000 compounds, 0.05% hits
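Purified YjeE (10 uM) with BODIPY Texas Red-labeled ADP probe (2 uM); compounds pin-transferred, 15 min at room temperature. Binding inhibition read as decreased fluorescence polarization; ADP titration as control.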
Pol III holo inh – blocks replication by bacterial DNA polymerase III holoenzyme; Potency, µM (highest dose often 57.1 µM), for inactives: top-dose activity change, negative = inhibition; 71,000 compounds, 0.25% hits; reconstituted DNA polymerase III holoenzyme replication, biochemical; also: potency is read from the fitted curve at half-maximal effect; % is scaled to controls: 0 for no effect and ±100 for the full control effect
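Reconstituted *E. coli* holoenzyme (0.35 nM Pol III, 1 nM beta, 154 nM SSB, 2 nM primase) was preincubated with compound for 15 min at RT. Synthesis on 1.4 nM ssM13Gori ran 35 min, then was stopped with PicoGreen/EDTA and read as dsDNA fluorescence.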
BRCT PPI green – BRCA1 BRCT-phosphoprotein interaction inhibition | P38398 | BRCA1 BRCT-phosphopeptide binding, green fluorescence polarization | Potency, µM (series often up to 76.9 µM), for the others: at the highest dose activity change, negative = inhibition, hits mostly inhibitors | 75,000 compounds, 0.05% hits;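 also: potency is read from the fitted curve at half-maximal effect; plate controls were peptide without protein for full effect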
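Compounds were incubated for 12 min at room temperature with a complex of 100 nM fluorescein-tagged pBACH1 decapeptide and 250 nM His-tagged BRCT protein. Buffer was phosphate pH 7.3 with EDTA, DTT and Tween 20. Disruption of binding lowers the polarization signal.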
Hsp90 Hop PPI – changes Hsp90-Hop TPR2A binding signal, up or down. AlphaScreen TPR2A-His6 binding biotin-Hsp90 C-terminal peptide. Potency, µM (top dose mostly 57 µM), for the others: top-dose activity change, negative = inhibition. 71,000 compounds, 0.44% hits; active = well fitted curve in either direction with a large enough effect; inconclusive = small, poorly fitted or top-dose-only effect, or another doubt; also: potency is read from the fitted curve at half-maximal effect; % is scaled to controls: 0 for no effect and ±100 for the full control effect
Starred values were filed as active, the others as inactive; i = inactive; u = inconclusive; x = no result shown; ! = not active in a repeat; [ ] = dose if it differs, or a comment. Compounds with a hit are over-represented: about 2.4% of the library has one in this group of screens. Unless noted, calls follow the shape of the dose curve; as a rule, active = well fitted curve in the direction sought with a large enough effect; inconclusive = small, poorly fitted or top-dose-only effect, or another doubt; inactive = no such curve, though single readings can be large; an effect the other way counts as inactive or inconclusive.

SMILES | Tau filament bind | BRCT PPI red | TsaE inh | Pol III holo inh | BRCT PPI green | Hsp90 Hop PPI
COc1ccc(OC)c2c(=S)c3ccccc3[nH]c12 | 13µM* | -1% | i | -17% | -5% | -16%
N[C@]1(C(=O)O)CCc2cc(P(=O)(O)O)ccc21 | 7% | 0% | i | -8% | 1% | -1%
O=C(CSCc1nc2ccccc2[nH]1)N1CCN(c2ccc(F)cc2)CC1 | 20µM* | 0% | i | -1% | -2% | 0%
O=C(NCC1CCCO1)c1cc(-c2ccco2)nc2ccccc12 (stereo unspecified) | -3% | 0% | i | 32µM* | -3% | -2%
CCCCC(C=O)CC (stereo unspecified) | -10% | 0% | i | 0% | -3% | 0%
O=C(O)C1=CC(O)[C@@H](O)C(O)C1 (stereo partly specified) | x | 0% | x | x | -3% | x
CN1C[C@H](C(=O)N[C@@]2(C)O[C@@]3(O)C4CCCN4C(=O)C(Cc4ccccc4)N3C2=O)C[C@H]2c3cccc4[nH]cc(c34)C[C@H]21 (stereo partly specified) | x | 0% | x | x | -2%[3.08 µM] | x
[O-][N+]1=c2ccc(Nc3ccccc3)cc2=NC12CCCCC2 | 13µM* | 0% | i | -10% | -5% | u
Fc1ccc([C@H]2CCNC[C@H]2COc2ccc3c(c2)OCO3)cc1 | 32µM* | -4% | i | -4% | -3% | -7%
Nc1ccc2c(c1)C(=O)c1ccccc1C2=O | 1.6µM* | 0% | i | -13% | -5% | -9%
O[C@H](CN1CCN(c2cccc(Cl)c2)CC1)C(c1ccccc1)c1ccccc1 | 40µM*! | -1% | i | -4% | -6% | 9%
Cc1nn(-c2ccccc2)c2nc(-c3ccncc3)cc(C(=O)NCc3ccco3)c12 | 32µM* | 0% | i | -16% | -2% | 5%
CC1N(C)c2cc(NC(=O)c3ccco3)ccc2C1(C)C (stereo unspecified) | 20µM* | 34% | u | -3% | 0% | -12%
NC(=O)NC(=O)Nc1ccccc1Cl | 4% | -1% | i | 5% | -7% | 0%
O=C(c1cnccn1)N1CCC2(CC1)CN(c1ccncc1)C2 | -9% | 0% | i | 3% | 0% | 1%
Cc1ccc(C)c(N2CCN(C(=O)CCS(=O)(=O)c3cccc4nonc34)CC2)c1 | 32µM* | 1% | i | -8% | -1% | -19%
Cc1ccc(-c2cc3c(nn2)-c2ccccc2C3=O)cc1 | 1µM* | -1% | i | -6%[11.4 µM] | -2% | -30%[11 µM]
Cc1cnc(CNc2ncnc3ccc(-c4ccc(N(C)C)cc4)cc23)cn1 | 25µM* | -5% | i | 0% | -1% | -21%
C=CCn1c(=O)/c(=C/c2ccc(Cl)cc2)s/c1=C(/C#N)c1nnc2n1CCCCC2 | 16µM* | 0% | i | -4% | 2% | -4%
CCN1c2ccccc2NC2C1C(C(C)=O)C(=O)N2c1ccc(Cl)cc1 (stereo unspecified) | -29% | 1% | i | 0% | 2% | -27%
N#Cc1c(NC(=O)C(F)(F)F)sc2c3c(=O)c4ccccc4c(=O)c=3oc3ccccc3c12 | 4µM* | -1%[15.4 µM] | i | -5%[11.4 µM] | 0%[15.4 µM] | -6%[11 µM]
Cc1c(C(=O)Nc2ccncc2)oc2ccccc12 | -2% | -1% | i | 0% | 3% | -4%
Fc1ccc(NCc2cn3ccccc3n2)cc1 | -2% | 1% | i | 0% | -1% | -6%
COCCN(CCOC)c1nc(C)nc2c1nc(-c1ccccc1)n2CCN(C)C | 6% | 0% | i | -4% | -2% | -5%
Nc1c2ccccc2nc2ccccc12 (tested in a mixture with another compound) | x | 0% | x | x | 0%[3.08 µM] | x
O=C(Nc1nnc(-c2ccccc2)s1)c1ccc(Cl)c(S(=O)(=O)N2CCOCC2)c1 | 2%[11.4 µM] | 0% | i | -2%[11.4 µM] | -3% | -7%[11 µM]
CCOC(=O)c1cccc(NC(=O)c2cccnc2)c1 | 6% | 0% | i | -4% | -1% | -1%
COc1cccc(CNc2ccc(N3CCCCC3)cc2)c1OC | 7.9µM* | 1% | i | -5% | -1% | u

From PubChem
